SW480 rereplic: DNA re-replication induction in SW480 cells | SW480 DNA re-replication, Hoechst DNA content imaging, 48 h | Potency, µM (top dose mostly 46.1 µM), most hits filed as activators | hit rate 1.8% among 340,000; note: nearly all actives have a fitted effect of over 55% in size
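SW480 cells exposed to compounds for 48 hr at 37 C, 5% CO2, then Hoechst-stained 40 min. Nuclear DNA content imaged by fluorescence scanning (405 nm excitation, 500-530 nm emission); re-replication scored as increased high-intensity nuclei.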
KB-3-1 tox: KB-3-1 parental cell cytotoxicity. KB-3-1 viability, CellTiter-Glo ATP luminescence, 72 h. Potency, µM (titrated, usually from 46.1 µM), hits mostly cytotoxic. hit rate 1.4% among 400,000. AID 1347075; note: nearly all actives have a fitted effect of over 60% in size
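Here the drug-naive KB-3-1 line serves as comparator for MDR sub-line selectivity; cells received compound titrations, 72 h at 37 °C, then CellTiter-Glo readout.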
KB-V1 MDR tox: KB-V1 MDR subline cytotoxicity. KB-V1 MDR cells viability, CellTiter-Glo, 72 h. hit rate 3.4% among 400,000. AID 1347076. Potency, µM (titrated, usually from 46.1 µM), actives largely listed as cytotoxic; note: nearly all actives have a fitted effect of over 60% in size
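qHTS viability screen in drug-selected KB-V1 MDR cells: 72 h compound treatment at 37 degrees C, ATP luminescence end point.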
HT1080 IDH1KD tx: kills HT-1080 cells with IDH1 knockdown. HT-1080 IDH1 knockdown viability, ATP luminescence, 48 h. Potency, µM (titrated, usually from 46.1 µM), actives largely listed as cytotoxic. hit rate 2% among 360,000
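Assay cells: HT-1080 with IDH1 knockdown, 750 per well, RPMI/5% FBS. Exposure: 48 h at 37 °C following 2 h pre-incubation. Read: CellTiter-Glo luminescence; fitted concentration-response, curve class assigned.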
HT1080NT lethal: kills 2HG-producing HT-1080-NT fibrosarcoma cells | HT-1080-NT fibrosarcoma viability, CellTiter-Glo ATP luminescence, 48 h | Potency, µM (highest dose often 46.1 µM), hits mostly cytotoxic | hit rate 1.6% among 360,000 | AID 686970;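 note: NT is the 2HG producing partner of a matched IDH1 knockdown line; nearly all actives have a fitted effect of over 55% in size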
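Fibrosarcoma NT cells, 750 per well in 5% FBS RPMI, were exposed to compound for 48 hours. Viability: CellTiter-Glo luminescence.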
MCF10A rerep: induces DNA re-replication in MCF 10a normal breast cells; hit rate 2.9% among 350,000; MCF 10A DNA re-replication, Hoechst nuclear intensity, 48 h; Potency, µM (titrated, usually from 46.1 µM), actives largely listed as activators; note: nearly all actives have a fitted effect of over 50% in size
Each line names hits and unclear results; the compound was inactive in the other large screens; ! = not active in a repeat. The list is not random: actives were taken first. Their share in the collection is about 7.9%. Calls come from the whole dose curve; as a rule, active = well fitted curve in the direction sought with a large enough effect; inconclusive = small, poorly fitted or top-dose-only effect, or another doubt; inactive = no such curve, though single readings can be large; an effect the other way counts as inactive or inconclusive.

C[n+]1c2n(c3ccccc31)N=C(c1ccc(Cl)cc1)CS2	SW480 rereplic inconclusive, KB-3-1 tox 5.8µM, HT1080 IDH1KD tx inconclusive, HT1080NT lethal inconclusive
CCNC(=S)N1CCN(C(=O)C(Cc2ccccc2)NC(C)=O)CC1 (stereo not given)	MCF10A rerep 0.65µM
O=C(/C=C/c1ccccc1Cl)c1ccccc(=O)c1O	SW480 rereplic 11.6µM, KB-3-1 tox 20.6µM, KB-V1 MDR tox 18.4µM, HT1080 IDH1KD tx 11.6µM, HT1080NT lethal 11.6µM, MCF10A rerep 10.3µM
COc1cccc(NC(=O)Cc2ccccc2)c1	MCF10A rerep inconclusive
COc1cc(O)c(C(C)=O)c2c1C=CC(C)(C)O2	MCF10A rerep inconclusive
COc1ccc(CC(=O)Oc2ccc(F)cc2)cc1	KB-V1 MDR tox inconclusive, MCF10A rerep 0.65µM
CCCCn1c(SCC(=O)c2ccc(OC)cc2OC)nc2cc(S(N)(=O)=O)ccc21	KB-V1 MDR tox 18.4µM
CCOC(=O)c1c(N)c(C#N)c2n1CCCC2	none
Cc1nnn(-c2nonc2N)c1C(=O)N/N=C/c1ccccc1O	SW480 rereplic 2.59µM, KB-3-1 tox inconclusive, KB-V1 MDR tox inconclusive, HT1080 IDH1KD tx 8.2µM, HT1080NT lethal 6.51µM
CCOC(=O)c1c(NC(=O)CSc2nnnn2C)sc(C)c1-c1ccc(C)cc1	KB-3-1 tox inconclusive, KB-V1 MDR tox 13µM, HT1080 IDH1KD tx 8.9µM, HT1080NT lethal inconclusive, MCF10A rerep inconclusive
O=C(CCN1CCN(CCO)CC1)Nc1ccc(OCc2ccccc2)cc1	none
Cc1ccc(S(=O)(=O)CCC(=O)c2ccc(F)cc2)cc1	SW480 rereplic inconclusive, HT1080 IDH1KD tx inconclusive, HT1080NT lethal inconclusive, MCF10A rerep 4.61µM
Cc1ccc(NC(=S)/N=C(\N)Nc2nc(C)c3ccccc3n2)cc1C	KB-3-1 tox inconclusive, KB-V1 MDR tox inconclusive
Cn1cnc([N+](=O)[O-])c1Sc1ccncn1	none (no result: SW480 rereplic, MCF10A rerep)
COc1ccc(C2Nc3ccccc3C(=O)N2Cc2ccccc2)cc1CSc1ccccn1 (stereo not given)	KB-V1 MDR tox 4.6µM
O=C(NC(=S)Nc1ccc2[nH]c(=O)[nH]c2c1)c1ccccc1Cl	none
CN(C(=O)COC(=O)c1ccccc1Nc1ccccc1)C1CCS(=O)(=O)C1 (stereo not given)	MCF10A rerep inconclusive
Nc1ncc(-c2nnnn2-c2ccc(Cl)cc2)c(-c2ccc(Cl)cc2)n1	SW480 rereplic 2.91µM, KB-3-1 tox 5.17µM, KB-V1 MDR tox 6.51µM, HT1080 IDH1KD tx 7.31µM, HT1080NT lethal 6.51µM, MCF10A rerep inconclusive
O=C(Nc1ccc(NC(=O)c2ccc3c(c2)OCCO3)cc1)c1ccccc1	KB-V1 MDR tox inconclusive, HT1080 IDH1KD tx inconclusive, HT1080NT lethal 16.4µM
CC1(C)Cc2c(c(N3CCOCC3)nc3sc4c(NN)ncnc4c23)CS1	SW480 rereplic inconclusive, KB-3-1 tox inconclusive, KB-V1 MDR tox inconclusive, HT1080 IDH1KD tx inconclusive, HT1080NT lethal inconclusive, MCF10A rerep 23µM
COc1ccc(Cn2c(C3CCCCC3)nc3c(c(=O)c4ccccc4n3C)c2=O)cc1	KB-V1 MDR tox inconclusive
COc1ccc(CN2CCNC(=O)C2CC(=O)NC2CCCCCCC2)cc1OC (stereo not given)	SW480 rereplic inconclusive
Cc1cc(C)nc(-n2nc(C)cc2NC(=O)CN2CCc3ccccc3C2)n1	KB-V1 MDR tox inconclusive, HT1080 IDH1KD tx 1.6µM, HT1080NT lethal inconclusive, MCF10A rerep inconclusive
CCOc1ccccc1C=C1SC(=S)NC1=O	MCF10A rerep 18µM
COc1ccc(/C=N/N2CCN(C)CC2)c(OC)c1OC	none
C=CCn1c(=N)n(CC(=O)c2ccc(Br)s2)c2ccccc21	SW480 rereplic inconclusive, KB-3-1 tox 15µM
COC(=O)C1=CN(C2CC2)C=C(C(=O)OC)C1c1ccc(C(F)(F)F)cc1	SW480 rereplic inconclusive, MCF10A rerep inconclusive
CC(C)CCOc1ccc(NC(=O)C2OC3OC(C)(C)OC3C3OC(C)(C)OC23)cc1 (stereo not given)	none
COc1cc(-c2nc3n(n2)C(c2ccc(F)cc2)C2=C(CCCC2=O)N3)cc(OC)c1OC (stereo not given)	none
Cc1cc(-n2c(C)cc(C(=O)CN3C(=O)NC4(CCCCCC4)C3=O)c2C)no1	SW480 rereplic inconclusive, KB-V1 MDR tox inconclusive, MCF10A rerep inconclusive
N#C/C(=C(/O)CSc1nnc(Cc2cccs2)n1C1CCCCC1)c1nc2ccccc2[nH]1	SW480 rereplic 18.4µM, KB-3-1 tox inconclusive, MCF10A rerep inconclusive
CC(C)(C)c1ccc(/C=C/C(=O)NCCCN2CCOCC2)cc1	none
Oc1c(Cl)cc(Cl)cc1/C=N/NC(=S)NC1CC2C=CC1C2 (stereo not given)	SW480 rereplic 18µM, KB-3-1 tox inconclusive, HT1080 IDH1KD tx 21µM, HT1080NT lethal inconclusive, MCF10A rerep 7.3µM
CCCCCN1C(C(=O)c2ccccc2)=C(OC(=O)CC)c2ccccc2S1(=O)=O	KB-3-1 tox inconclusive (no result: SW480 rereplic, HT1080 IDH1KD tx, HT1080NT lethal, MCF10A rerep)
CCN(CC)S(=O)(=O)c1ccc(OC)c(NC(=O)CSc2cc(Cl)ccc2Cl)c1	KB-V1 MDR tox 13µM
CCOc1ccc(Oc2ccccc2NC(=O)CCc2nc3ccccc3c(=O)[nH]2)cc1	KB-V1 MDR tox inconclusive (no result: SW480 rereplic, MCF10A rerep)
CCOP(=O)(OCC)c1nc(/C=C/c2ccccc2)oc1NCc1ccccc1	SW480 rereplic 21µM, KB-3-1 tox inconclusive, KB-V1 MDR tox inconclusive, MCF10A rerep inconclusive
CCOc1ccc(-c2cc(N3C(=O)Nc4ccccc4N3O)n[nH]2)cc1	SW480 rereplic inconclusive, HT1080 IDH1KD tx 21µM, HT1080NT lethal 16µM, MCF10A rerep inconclusive
Cc1ccc(NC(=O)c2nc(S(=O)(=O)Cc3ccccc3C)ncc2Cl)cc1C	SW480 rereplic inconclusive, KB-3-1 tox inconclusive, KB-V1 MDR tox 18µM, HT1080 IDH1KD tx 16µM, HT1080NT lethal inconclusive, MCF10A rerep inconclusive
Nc1ccc(-c2c3ccc(=O)cc-3oc3cc(O)ccc23)c(C(=O)O)c1	none
COc1ccc(-c2nc3c(C(=O)NCCN(C)C)cccc3c3ccccc23)cc1	SW480 rereplic inconclusive, KB-3-1 tox inconclusive, KB-V1 MDR tox 2.3µM, HT1080 IDH1KD tx inconclusive, HT1080NT lethal inconclusive, MCF10A rerep inconclusive
O=C(NCCCc1ccccc1)c1cccc(S(=O)(=O)N2CCOCC2)c1	none
CCN(CC)CCN1C(=O)C(=O)/C(=C(/O)c2ccc(S(=O)(=O)N3CCOCC3)cc2)C1c1ccc(Cl)cc1 (stereo not given)	none
COc1cc(/C=C(\C#N)C(N)=O)ccc1OCc1c(C)no[n+]1[O-]	KB-V1 MDR tox inconclusive
COc1ccccc1C(=O)CC(=O)C(=O)Nc1cccc([N+](=O)[O-])c1C	KB-V1 MDR tox inconclusive, HT1080 IDH1KD tx inconclusive, HT1080NT lethal inconclusive
COc1ccc(N(C(=O)C(C)C)S(=O)(=O)c2ccc(Cl)cc2)cc1	KB-V1 MDR tox 18.4µM, HT1080 IDH1KD tx inconclusive
COc1ccc2c(c1OC)c(=O)n1c3ccc(OC(C)C(=O)NCCN4CCOCC4)cc3c3ccnc2c31 (stereo not given)	SW480 rereplic inconclusive
Cc1ccc(C)c(N2CCN(S(=O)(=O)c3c(C)noc3/C=C/N(C)C)CC2)c1	KB-3-1 tox inconclusive, KB-V1 MDR tox inconclusive, MCF10A rerep 21µM
CCc1ccc2[nH]c3nc(SCC(=O)NNC(=O)c4ccc(C(C)(C)C)cc4)nnc3c2c1	SW480 rereplic 5.8µM, KB-3-1 tox inconclusive, MCF10A rerep 2.3µM
O=C(Nc1ccc(-c2noc(-c3ccccc3F)n2)cc1)c1cccs1	none
CCc1nnc(NC(=O)C2CCN(c3ncnc4sc(C)c(C)c34)CC2)s1	KB-V1 MDR tox inconclusive
